The nature of the test: small molecules captured by biotinylated probe aFSTL3 – biochemical, small-molecule microarray, fluorescence 635/667, stem cell growth factor project, primary screen (AID 1064).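 Also: measures binding of the biotinylated anti-FSTL3 antibody to printed compounds.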 Particulars: higher = more signal.
The molecule `CC(C)c1ccc(NN2C(C(O)C3CCCCC3)C=CC3C(=O)N(c4ccccc4)C(=O)C32)cc1` (stereo not given) returned a composite z-score of 0.249.

`COc1ccc(C(=O)Nc2ccc(CN3C(=O)[C@]4(O[C@H](CC(=O)N(CCO)Cc5ccccc5)[C@@H]([Si](C)(C)c5ccc(OC)cc5)[C@@H]4C)c4ccccc43)cc2)cc1`: the composite z-score is -0.284.

The molecule `CCOC(=O)C=C1C[C@@H](c2cccc([N+](=O)[O-])c2)O[C@@H](c2cccc([N+](=O)[O-])c2)O1` returned a composite z-score of 0.654.

With `CC[C@@H]1C=C(C(=O)O)[C@H](c2cccc(Cl)c2)N1S(=O)(=O)c1ccc(C)cc1`, the composite z-score was 0.0801.

As for `C=CCOC(=O)[C@H]1[C@@H]2C(=O)O[C@@H](c3ccccc3)[C@@H](c3ccccc3)N2[C@@H](c2ccc(OCCOC(=O)[C@@H]3C[C@@H]4C(=O)N[C@@H](Cc5ccccc5)C(=O)N4[C@@H]3c3ccc(O)cc3)cc2)[C@]12C(=O)Nc1ccc(I)cc12`, the composite z-score turned out to be 1.36.

The molecule `COC(=O)C1=CC(c2ccc(CO)cc2)=CC(C2CC2)N(Cc2cc3c(cc2Br)OCO3)C=C1C(=O)OC` (stereo not given) came in with a composite z-score of 0.131.

As to `O=C1O[C@H](c2ccccc2)[C@H](c2ccccc2)N2[C@H]1[C@@H](C(=O)O)[C@]1(C(=O)Nc3ccc(C#CC4(O)CCCCCC4)cc31)[C@H]2c1ccccc1OCCO`, the composite z-score is -0.304.

In turn, `CCCCCCc1nc(-c2ccc(OC)nc2)c(C)c2c1[Si](C(C)C)(C(C)C)OC2` displayed a composite z-score of -0.314.

Take `[N-]=[N+]=NCc1ccccc1[C@H]1OC(c2ccc(OCCCO)cc2)=N[C@@]1(Cc1ccccc1N=[N+]=[N-])C(=O)N1CCOCC1`: the composite z-score amounted to 0.439.

For the molecule `C=CCOC(=O)[C@H]1[C@@H]2C(=O)O[C@@H](c3ccccc3)[C@@H](c3ccccc3)N2[C@@H](c2ccc(OCCOC(=O)[C@H]3C[C@H]4C(=O)NCC(=O)N4[C@H]3c3cccc(OCCO)c3)cc2)[C@]12C(=O)Nc1ccc(I)cc12`, the composite z-score is -0.365.

(Values after PubChem BioAssay.)
